Measurements as given in the antibiotic and cytotoxicity screens of Wong et al. (2023).
The campaign covered roughly 39,000 compounds. About 3,300 (8.5%) were called active. Only a selection was taken, and actives are over-represented in it overall.

Tested on: HepG2
Assay: cytotoxicity call (relative viability < 0.9)
Details: 10 µM

Structure (SMILES) | cytotoxicity call
NS(=O)(=O)c1ccccc1 | inactive
C[C@@H]1CCCCO[C@@H](CN(C)Cc2ccc(C(F)(F)F)cc2)[C@H](C)CN([C@H](C)CO)C(=O)c2cc(N(C)C)ccc2O1 | inactive
C[C@H](CO)N1C[C@H](C)[C@@H](CN(C)Cc2ccccc2)Oc2ccc(NC(=O)Cn3cnnn3)cc2C1=O | inactive
C[C@@H]1CN([C@H](C)CO)C(=O)c2cc(NC(=O)Cc3ccccc3)ccc2O[C@@H](C)CCCCO[C@@H]1CN(C)Cc1ccncc1 | inactive
CCCCCC[C@@H](O)CC=CCCCCCCCC(=O)O | inactive
Oc1c(Br)cc(Br)c2cccnc12 | active
Cc1noc(C)c1S(=O)(=O)N(C)C[C@H]1OCCCC[C@@H](C)Oc2ccc(NC(=O)Nc3ccc(F)cc3)cc2C(=O)N([C@@H](C)CO)C[C@H]1C | inactive
Cc1ccc(S(=O)(=O)Nc2cccc3c2O[C@@H](CN(C)Cc2ccc(Cl)c(Cl)c2)[C@@H](C)CN([C@@H](C)CO)C3=O)cc1 | inactive
C[C@H](CO)N1C[C@H](C)[C@@H](CN(C)C(=O)Nc2ccc3c(c2)OCO3)Oc2c(NC(=O)C3CCOCC3)cccc2C1=O | inactive
COc1ccc(CN(C)C[C@@H]2OCCCC[C@@H](C)Oc3ccc(NC(=O)Nc4ccc(OC)cc4)cc3C(=O)N([C@@H](C)CO)C[C@@H]2C)cc1 | active
CCOC(=O)c1cn[nH]c1 | inactive
C[C@@H]1CN([C@H](C)CO)C(=O)c2c(c3ccccc3n2C)-c2ccccc2CO[C@H]1CN(C)C(=O)CCC(F)(F)F | inactive
C[C@H](CO)N1C[C@H](C)[C@H](CN(C)C(=O)Nc2ccc(F)cc2)Oc2ccc(NC(=O)CCCCCC(=O)Nc3ccccc3N)cc2CC1=O | inactive
CNS(=O)(=O)c1cc(OC)ccc1OC | inactive
Cc1noc(C)c1S(=O)(=O)Nc1cccc2c1O[C@@H](CN(C)Cc1ccc3c(c1)OCO3)[C@@H](C)CN([C@H](C)CO)C2=O | inactive
CC(=O)Nc1cc2c(cc1N)OCCO2 | inactive
CCCNC(=O)N[C@H]1C=C[C@@H](CC(=O)N2CCN(C)CC2)O[C@@H]1CO | inactive
COc1cccc(S(=O)(=O)N[C@H]2CC[C@@H](CC(=O)NC3CCC3)O[C@H]2CO)c1 | inactive
CC[C@H](C)[C@@H]([C@@H](CC(=O)N1CCC[C@H]1[C@H](OC)[C@@H](C)C(=O)N[C@@H](Cc1ccccc1)c1nccs1)OC)N(C)C(=O)[C@@H](NC(=O)[C@H](C(C)C)N(C)C)C(C)C | active
C[C@@H]1CN([C@@H](C)CO)S(=O)(=O)c2ccc(C#Cc3ccccc3)cc2O[C@H]1CN(C)C(=O)CN(C)C | inactive
Cc1noc(C)c1S(=O)(=O)Nc1cccc2c1O[C@H](CN(C)S(C)(=O)=O)[C@H](C)CN([C@H](C)CO)C2=O | inactive
C[C@@H]1CN([C@@H](C)CO)C(=O)c2cc(NC(=O)Nc3ccccc3)ccc2O[C@@H](C)CCCCO[C@H]1CN(C)Cc1ccc2c(c1)OCO2 | inactive

Structure (SMILES) | cytotoxicity call
C(=N\Cc1cccnc1)/c1c2ccccc2cc2ccccc12 | active
O=C(NO)c1cn(-c2cccc(C(=O)N3CCC4(CC3)C(=O)NCN4c3ccccc3)c2)nn1 | active
C[C@@H]1CCCCO[C@H](CN(C)C(=O)Cc2ccccc2)[C@@H](C)CN([C@H](C)CO)C(=O)c2cc(NC(=O)Nc3ccc(F)cc3)ccc2O1 | inactive
NC(Cc1cc(I)c(Oc2ccc(O)c(I)c2)c(I)c1)C(=O)[O-].[Na+] [LIOTHYRONINE (L- isomer) SODIUM ] | active
Cc1ccc(S(=O)(=O)Nc2cccc3c2O[C@@H](CN(C)Cc2ccc(Oc4ccccc4)cc2)[C@H](C)CN([C@H](C)CO)C3=O)cc1 | inactive
C[C@H](CO)N1C[C@H](C)[C@H](CN(C)Cc2ccc(Oc3ccccc3)cc2)Oc2c(NC(=O)Nc3ccc(F)cc3)cccc2C1=O | inactive
C[C@H]1CCCCO[C@@H](CN(C)C(=O)C2CCCCC2)[C@@H](C)CN([C@@H](C)CO)C(=O)c2cc(NC(=O)Nc3ccccc3)ccc2O1 | inactive
C[C@@H]1CN([C@@H](C)CO)C(=O)c2cc(NC(=O)CCC(F)(F)F)ccc2O[C@@H](C)CCCCO[C@H]1CN(C)Cc1ccc(Cl)c(Cl)c1 | inactive
C[C@H]1CN([C@@H](C)CO)C(=O)Cc2cc(NC(=O)Nc3ccccc3)ccc2O[C@H]1CN(C)Cc1ccc(Oc2ccccc2)cc1 | active
CCc1nnc(SCC(=O)OC)[nH]1 | inactive
COc1ccc(NC(=O)N2C[C@@H](O)COC[C@@H]3O[C@@H](CC(=O)NCc4ccccc4OC)CC[C@H]32)cc1 | inactive
C[C@@H]1CN([C@@H](C)CO)C(=O)c2cccc(NC(=O)c3cnccn3)c2O[C@H]1CN(C)CC1CCCCC1 | inactive
CC(C)NC(=O)Nc1ccc2c(c1)C(=O)N([C@@H](C)CO)C[C@H](C)[C@H](CN(C)C(=O)NC1CCCCC1)O2 | inactive
CO[C@H]1C[C@H](O[C@H]2[C@H](C)O[C@@H](O[C@@H]3/C(C)=C/C[C@@H]4C[C@@H](C[C@]5(C=C[C@H](C)[C@@H](C6CCCCC6)O5)O4)OC(=O)[C@@H]4C=C(C)[C@@H](O)[C@H]5OC/C(=C\C=C\[C@@H]3C)[C@]54O)C[C@@H]2OC)O[C@@H](C)[C@@H]1O | inactive
CC(C)NC(=O)N(C)C[C@H]1OCCCC[C@@H](C)Oc2ccc(NC(=O)Nc3ccc(C(F)(F)F)cc3)cc2C(=O)N([C@@H](C)CO)C[C@H]1C | inactive
COc1ccc(CN(C)C[C@@H]2Oc3c(NS(=O)(=O)c4cn(C)cn4)cccc3C(=O)N([C@H](C)CO)C[C@H]2C)cc1 | inactive
O=C(C[C@@H]1CC[C@@H]2[C@H](COC[C@H](O)CN2S(=O)(=O)c2cccc(Cl)c2)O1)NCc1ccc2c(c1)OCO2 | inactive
COc1ccc(S(=O)(=O)N(C)C[C@H]2Oc3cc(C#CC4CC4)ccc3S(=O)(=O)N([C@H](C)CO)C[C@@H]2C)cc1 | inactive
C[C@@H]1CN([C@H](C)CO)C(=O)Cc2cc(NC(=O)CCN3CCOCC3)ccc2O[C@@H]1CN(C)Cc1ccncc1 | inactive
C[C@@H]1CCCCO[C@@H](CN(C)C(=O)Cc2ccccc2)[C@@H](C)CN([C@H](C)CO)C(=O)c2cc(NC(=O)Nc3ccc4c(c3)OCO4)ccc2O1 | inactive
C[C@H](CO)N1C[C@H](C)[C@H](CN(C)C(=O)Nc2ccc(F)cc2)OCCCC[C@H](C)Oc2ccc(NS(=O)(=O)c3ccc(F)cc3)cc2C1=O | inactive
CNC[C@H](O)c1ccc(O)c(O)c1 | inactive

Structure (SMILES) | cytotoxicity call
C[C@H](CO)N1C[C@H](C)[C@@H](CN(C)Cc2ccncc2)Oc2ccc(NC(=O)Nc3ccc(C(F)(F)F)cc3)cc2C1=O | inactive
O=c1cc(-c2ccccc2)oc2cc(O)ccc12 | inactive
COC(=O)CCCCCCC(=O)N/N=C/[C@H](O)[C@H](O)[C@@H](O)[C@H](C)O | inactive
C[C@H]1CN([C@@H](C)CO)C(=O)Cc2cc(NC(=O)Cc3cn(C)c4ccccc34)ccc2O[C@H]1CN(C)Cc1ccc(Oc2ccccc2)cc1 | active
COc1ccc(S(=O)(=O)N(C)C[C@H]2Oc3ccc(N(C)C)cc3C(=O)N([C@@H](C)CO)C[C@H]2C)cc1 | inactive
COc1cc(OC)c(NC(=O)Cn2c(=O)n(-c3ccc(CC(=O)NC[C@H]4CCCO4)cc3)c(=O)c3ccccc32)cc1Cl | inactive
CC(C)NC(=O)Nc1ccc2c(c1)C(=O)N([C@H](C)CO)C[C@H](C)[C@H](CN(C)Cc1ccc(C(F)(F)F)cc1)OCCCC[C@H](C)O2 | inactive
COc1ccccc1C#Cc1ccc2c(c1)O[C@@H](CN(C)Cc1cccnc1)[C@@H](C)CN([C@H](C)CO)S2(=O)=O | inactive
Cc1noc(C)c1S(=O)(=O)N(C)C[C@@H]1OCCCC[C@@H](C)Oc2ccc(NC(=O)Nc3ccccc3)cc2C(=O)N([C@@H](C)CO)C[C@@H]1C | inactive
C[C@H](CO)N1C[C@H](C)[C@@H](CN(C)Cc2ccncc2)OCCCC[C@H](C)Oc2ccc(NS(=O)(=O)c3ccc(Cl)cc3)cc2C1=O | inactive
Cn1cnc(CCNC(=O)C[C@@H]2CC[C@@H]3[C@H](COC[C@H](O)CN3C(=O)Nc3ccc(Cl)cc3)O2)c1 | inactive
C[C@@H]1CCCCO[C@@H](CN(C)Cc2ccc(C(F)(F)F)cc2)[C@H](C)CN([C@@H](C)CO)C(=O)c2cc(NC(=O)Nc3ccccc3)ccc2O1 | inactive
COc1ccc(NC(=O)Nc2ccc3c(c2)C(=O)N([C@H](C)CO)C[C@H](C)[C@H](CN(C)C(=O)CCC(F)(F)F)OCCCC[C@H](C)O3)cc1 | inactive
Cc1ccc(S(=O)(=O)Nc2ccc3c(c2)C(=O)N([C@H](C)CO)C[C@H](C)[C@@H](CN(C)S(C)(=O)=O)OCCCC[C@@H](C)O3)cc1 | inactive
Cc1ccc(S(=O)(=O)N(C)C[C@H]2OCCCC[C@@H](C)Oc3ccc(NC(=O)Cc4ccccc4)cc3C(=O)N([C@@H](C)CO)C[C@@H]2C)cc1 | inactive
Cc1ccc(N2CCC[C@]3(CCNC3=O)C2)nn1 | inactive
C[C@@H]1CN([C@H](C)CO)C(=O)c2cc(NS(=O)(=O)c3ccc(Cl)cc3)ccc2O[C@@H](C)CCCCO[C@H]1CN(C)Cc1ccc(C(F)(F)F)cc1 | active
COc1ccc(CNC(=O)c2cc3c(c(-c4cccc(-c5ccc(C#N)cc5)c4)n2)[C@@H](CCO)N([S@](=O)C(C)(C)C)C3)cc1 | inactive
COc1ccc(NC(=O)N(C)C[C@H]2Oc3c(NC(=O)c4ccc(-c5nccs5)cc4)cccc3C(=O)N([C@H](C)CO)C[C@H]2C)cc1 | inactive
O=C(C[C@@H]1C[C@H]2c3cc(NC(=O)c4ccc5c(c4)OCO5)ccc3O[C@H]2[C@@H](CO)O1)NCc1ccccn1 | inactive
